An excerpt weighted towards active compounds, which were near 2.1% of everything screened.
Arbovirus inh – blocks arbovirus infection; arbovirus infection cell-based antiviral screen; inhibition, % at 10 µM; actives 0.37% (n = 200,000); in the data active means inhibition above about 30%
m-calpain inh – inhibitors of pig calpain II. purified calpain II, fluorogenic peptide substrate, 30 min. inhibition, % at 16 µM. actives 0.37% (n = 220,000);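 active means inhibition above about 50%, limit read from the data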
HSV replic up – HSV replication enhancement | maximum fold increase | HSV replication augmentation in cells, fold increase | actives 0.005% (n = 220,000) | AID 1956; in the data active means maximum fold increase above about 1.5; inconclusive means no clear call, values can overlap the other calls; tested in PC3 cells
Efa HMGR inh – blocks class II HMG-CoA reductase of Enterococcus faecalis. actives 0.41% (n = 190,000). inhibition, % at 10 µM. purified E. faecalis HMGR, NADPH absorbance 340 nm kinetic;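 active means inhibition above a set limit, the median over all tested compounds plus 3 SD, cut at about 9.5% in these data; inconclusive means no clear call, values can overlap the other calls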;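 further: enzyme runs in reverse so mevalonate oxidation gives rising NADPH absorbance; 0% = complete reaction with DMSO and 100% = background rate lacking mevalonate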
ROMK mod – modulates human ROMK potassium channel activity. actives 2% (n = 130,000). Tet-inducible ROMK, thallium flux fluorescence; actives lie on both sides. AID 1918. B-score at 10 µM. P48048;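 active means signal ratio slope over the read window, or its plate-corrected B-score, at least 3 SD from the plate mean, either direction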;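 further: B-score of the F/F0 ratio slope over 7 to 12 s after thallium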
Target sequence (P48048 whole entry, looked up): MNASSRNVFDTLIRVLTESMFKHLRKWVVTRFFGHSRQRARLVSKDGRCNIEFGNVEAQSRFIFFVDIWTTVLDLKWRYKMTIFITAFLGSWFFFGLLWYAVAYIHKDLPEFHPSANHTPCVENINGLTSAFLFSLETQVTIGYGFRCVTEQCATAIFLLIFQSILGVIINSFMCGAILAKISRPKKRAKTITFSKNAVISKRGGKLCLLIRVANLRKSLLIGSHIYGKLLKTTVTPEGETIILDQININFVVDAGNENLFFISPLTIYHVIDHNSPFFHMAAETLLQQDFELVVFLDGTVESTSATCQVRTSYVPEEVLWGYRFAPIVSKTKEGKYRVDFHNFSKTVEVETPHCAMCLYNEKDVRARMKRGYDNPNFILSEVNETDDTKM
ROMK retest – confirmation of human ROMK potassium channel modulators. shares compounds with ROMK mod. ROMK thallium flux, fluorescence ratio; hits give low values. normalized thallium flux (F/F0 slope) at 10 µM. actives 54% (n = 3,000);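 active means Flux at 10 µM at least 3 SD below or above vehicle control mean in one or both replicates; inconclusive means no clear call, values can overlap the other calls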
* = called active by the depositor.

For COc1ccc(NC(=O)CNc2ccc(C#N)cc2)cc1 the results were Arbovirus inh 4, m-calpain inh 13, HSV replic up inactive, Efa HMGR inh -4 and ROMK mod -0.57.
For COc1cc(/C=C/C(=O)OCC(=O)N2CCc3ccccc3C2)ccc1O the results were Arbovirus inh 2, m-calpain inh -66, HSV replic up inactive and Efa HMGR inh -5.
Screening Cc1cccc2sc(NS(C)(=O)=O)nc12 returned Arbovirus inh 15, m-calpain inh -11, HSV replic up inactive, Efa HMGR inh -6 and ROMK mod -0.47.
Screening CC(O)CNCc1ccccc1C(F)(F)F (configuration not stated) returned Arbovirus inh 4, m-calpain inh -20, HSV replic up inactive, Efa HMGR inh 0 and ROMK mod 0.3.
For N#Cc1nc(-c2ccc(OCc3ccccc3)cc2)oc1NCc1cccnc1 the results were Arbovirus inh -3, m-calpain inh -37, HSV replic up inactive, Efa HMGR inh -2 and ROMK mod -0.82.
Cn1c(-[n+]2c(-c3ccccc3)cc(-c3ccccc3)cc2-c2ccccc2)nc2cc([N+](=O)[O-])ccc21 was read as Arbovirus inh 12, m-calpain inh 1, HSV replic up inactive, Efa HMGR inh -3 and ROMK retest 0.06*.
CCCc1cc(=O)[nH]c(SCC(=O)NC)n1 was read as Arbovirus inh 72*, m-calpain inh 4, HSV replic up inactive and Efa HMGR inh 3.
`Cc1cccc(NC(=O)CC2C(=O)NC3CCCCC3N2C(=O)c2ccccc2Cl)c1` (configuration not stated) gave m-calpain inh -3 and HSV replic up inactive.
For Cn1cccc1C(=O)NC(=O)COC(=O)c1cc(Cl)ccc1[N+](=O)[O-] the results were m-calpain inh -27 and HSV replic up inactive.
COCCCNC(=O)C1CCC(CNS(=O)(=O)c2ccc(Cl)cc2)CC1 (configuration not stated) was read as Arbovirus inh -5, m-calpain inh -3, HSV replic up inactive, Efa HMGR inh 0 and ROMK retest 0.086.
N#CC1=C(N)C2=CCCC[C@H]2[C@H](c2cccc(F)c2)C1(C#N)C#N was read as Arbovirus inh 7, m-calpain inh -51, HSV replic up inactive, Efa HMGR inh -3, ROMK mod -2.5* and ROMK retest 0.053*.
CN1CCN(C(=O)/C(C#N)=C/c2ccc(F)cc2)CC1 was read as Arbovirus inh 12, m-calpain inh 8, HSV replic up inactive, Efa HMGR inh -3, ROMK mod -2.7* and ROMK retest 0.047*.
Screening O=c1cc(-c2ccccc2[N+](=O)[O-])oc2ccccc12 returned Arbovirus inh -22, m-calpain inh 12, HSV replic up inactive, Efa HMGR inh -5, ROMK mod 2.4* and ROMK retest 0.079.
For CCc1ccccc1NS(=O)(=O)c1ccc(SC)cc1 the results were Arbovirus inh -7, m-calpain inh 32, HSV replic up inactive, Efa HMGR inh -1, ROMK mod -1.6* and ROMK retest 0.065*.
`N#Cc1c(NCCN)nc(-c2ccccc2)c2c1CCCC2` gave Arbovirus inh -26, m-calpain inh 6, HSV replic up inactive, Efa HMGR inh -3, ROMK mod -4* and ROMK retest 0.05*.
`Cc1ccc(NC(=O)CCN2CCN(C/C=C/c3ccccc3)CC2)cc1` gave Arbovirus inh -8, m-calpain inh -15, HSV replic up inactive and Efa HMGR inh 0.
For CC(C)c1cc(C(=O)Nc2cc(Br)ccc2O)no1 the results were Arbovirus inh 21, m-calpain inh 17, HSV replic up inactive, Efa HMGR inh -6 and ROMK mod 0.46.
Screening COC(=O)/C=C1\C(=O)N(c2nc3ccccc3s2)C(=S)N1c1ccc(F)cc1 returned Arbovirus inh 2, m-calpain inh -171, HSV replic up inactive, Efa HMGR inh 1, ROMK mod -2.8* and ROMK retest 0.064*.
`COCC(=O)O[C@]1(CCN(C)CCCc2nc3ccccc3[nH]2)CCc2cc(F)ccc2[C@@H]1C(C)C` gave m-calpain inh -17, HSV replic up inactive and ROMK retest 0.061*.

Assay outcomes as filed in PubChem.
